High-throughput results from PubChem.
An excerpt weighted towards active compounds, which were near 10% of everything screened.
HPGD block: HPGD (human) dehydrogenase inhibition; P15428; purified HPGD, NADH fluorescence kinetic, PGE2 substrate; Potency, µM, inactives show at the highest dose activity change, negative = inhibition, usual class: inhibitors; actives 4.3% (n = 150,000); further: potency means the concentration at half of the fitted maximal effect
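20 nM HPGD preincubated 15 min at room temperature with compound in 50 mM Tris-HCl pH 8, 0.01% Tween 20. Started with 1 mM NAD+ and 30 uM prostaglandin E2; NADH fluorescence (360/450 nm) read 5 times over 30-s intervals, last minus first.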
PNC assembly inh: perinucleolar compartment assembly inhibition. PC3M PTB-GFP, PNC prevalence imaging, 16 h; hits give low values. activity change (PNC), negative = inhibition, % at 10 µM. actives 3.1% (n = 140,000);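 active means readout at or below -70, meaning at least 70% loss of cells showing the perinucleolar compartment, a nuclear body marking cancer cells; inconclusive means readout between -30 and a set limit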;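 further: plate controls were DMSO wells for no effect and camptothecin positive control wells for full effect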
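Read-out is percentage of cells bearing a perinucleolar compartment, from automated 20x imaging of fixed, Hoechst-stained PC3M PTB-GFP cells. Cells were seeded 4 h, then exposed 16 h to compound (23 nl of library stock) in duplicate plates.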
LMNA splice mod: modulators of lamin A splicing; AID 1487; HeLa LMNA splicing GFP/RFP minigene ratio, 48 h; actives 0.01% (n = 200,000); Potency, µM (series often up to 46.1 µM), without a hit: top-dose ratio change, negative = inhibition, hits mostly inhibitors; active means well fitted inhibition curve with a large enough effect in the signal ratio, with a control signal flat, not every such curve was filed as active; inconclusive means small, poorly fitted or top-dose-only effect, or effect the other way, or a change in a side signal; the % refers to the signal ratio; further: potency means the concentration at half of the fitted maximal effect
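S3 HeLa stable clones carrying a lamin A-EGFP splicing minigene plus DsRed2 were seeded at 600 cells/well in Opti-MEM with 2% FBS, pin-dosed and incubated 48 h at 37°C. Acumen cytometry (488 nm) gave the GFP/RFP total-intensity ratio.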
KinaseGlo FLuc: counter-screen: inhibitors of Kinase-Glo firefly luciferase; Q27757; Kinase-Glo luciferase, ATP luminescence, 8 min; Potency, µM (series often up to 38.3 µM), without a hit: top-dose activity change, negative = inhibition, hits mostly inhibitors; actives 0.28% (n = 200,000); active means well fitted inhibition curve with a large enough effect; inconclusive means small, poorly fitted or top-dose-only effect; further: potency means the concentration at half of the fitted maximal effect; nearly all actives have a fitted effect of over 60% in size
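Compounds were added to a substrate mix at pH 7.2 (50 mM imidazole, 10 uM ATP, within the enzyme's linear range), followed by Kinase-Glo detection reagent; luminescence was measured after 8 minutes at ambient temperature.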
ALDH1A1 inh: inhibitors of human aldehyde dehydrogenase 1A1. Potency, µM (series often up to 75.3 µM), without a hit: at the top dose activity, negative = inhibition, usual class: inhibitors. Purified ALDH1A1, NADH fluorescence, propionaldehyde substrate. actives 7.3% (n = 220,000). P00352;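 further: potency means the concentration at half of the fitted maximal effect; plate controls were no enzyme wells and a reference inhibitor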
Target sequence (P00352 whole entry, looked up): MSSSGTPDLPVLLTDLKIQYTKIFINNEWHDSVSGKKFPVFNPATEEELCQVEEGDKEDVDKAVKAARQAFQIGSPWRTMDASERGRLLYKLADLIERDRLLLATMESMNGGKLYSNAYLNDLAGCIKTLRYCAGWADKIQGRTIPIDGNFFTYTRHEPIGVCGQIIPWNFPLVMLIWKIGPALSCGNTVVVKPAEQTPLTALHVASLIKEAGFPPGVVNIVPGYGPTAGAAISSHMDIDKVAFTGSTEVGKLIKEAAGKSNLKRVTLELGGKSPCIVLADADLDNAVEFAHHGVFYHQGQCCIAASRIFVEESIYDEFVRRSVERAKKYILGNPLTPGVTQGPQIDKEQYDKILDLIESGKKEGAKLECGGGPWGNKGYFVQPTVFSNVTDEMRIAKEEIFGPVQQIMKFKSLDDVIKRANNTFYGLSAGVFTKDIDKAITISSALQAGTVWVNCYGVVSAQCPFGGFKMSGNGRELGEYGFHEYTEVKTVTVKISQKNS
The depositor's hits bear a star; u = inconclusive; x = not tested or not shown; [ ] = remark or other dose. Unless noted, the call rests on the fitted dose curve; in most records, active means well fitted inhibition curve with a large enough effect (not every such curve was filed as active); inconclusive means small, poorly fitted or top-dose-only effect, or another doubt; inactive means no such curve, though single readings can be large or run the other way. Unless noted, on the % scale 0 is the no-effect control and ±100 the full control effect.

SMILES	HPGD block	PNC assembly inh	LMNA splice mod	KinaseGlo FLuc	ALDH1A1 inh
O=C(Nc1ccc2c(c1)OCCO2)c1ccccn1	x	x	2%[46 µM]	13µM*	5%
CSc1ccccc1NC(=O)COc1ccc(Cl)cc1Cl	x	u	1%	x	0%
COc1ccccc1NS(=O)(=O)c1cc(NC(=O)c2cccs2)ccc1N1CCCC1	8.9µM*	24	-16%	-1%	13µM*
Nc1nc(SCc2ccccc2)[nH]c(=O)c1-c1ccccc1	-9%	-18	-18%	0%	14µM*
Cc1ccc(NC(=O)c2c(C(=O)Nc3ccccc3)sc3nc(C)cc(=O)n23)cc1	x	x	20%[46 µM]	-1%	4.5µM*
COc1ccccc1-c1nnc2sc(COc3ccccc3)nn12	-19%	42	-19%	-2%	12%
CC(=O)NCCNc1nc(-c2ccccc2C(F)(F)F)nc2ccccc12	-17%	x	-4%	4%	15%
CCOC(=O)c1cnc(SC)nc1Oc1cccc(NC(=O)c2ccc(Cl)cc2)c1	-6%	7	0%	8%	19%
CNS(=O)(=O)c1ccccc1C(=N)c1ccccc1	-6%	x	x	-4%[7.66 µM]	6%[13.5 µM]
Cc1ccc(C)c(N2CCN(C(=O)Cn3cnc4onc(-c5ccc(F)cc5)c4c3=O)CC2)c1	x	x	2%[46 µM]	x	x
Cc1ccc(NC(=O)COc2cccc3ccc(C)nc23)c(Br)c1	11µM*	-16	-8%	-2%	u
CCOC(=O)C1=C(C)N=C2c3ccccc3C(=O)C2C1c1ccc(Cl)cc1 (stereo not drawn)	-6%	-30	-1%	-3%	-9%
CCCCn1nc(NC(=O)c2cccs2)c2cc3cc(OC)ccc3nc21	u	u	u	2%	u
O=C(NCC(=O)N(Cc1cccs1)C(C(=O)NC1CCCC1)c1ccncc1)c1ccco1 (stereo not drawn)	-12%	u	10%	-1%	7.9µM*
CCCCC[C@H](O)/C=C/C=C/C/C=C\CCCC(=O)O	-2%	x	x	-2%	9%
CCCC(=O)Nc1ccccc1-c1nnn(CC(=O)Nc2ccc(OC)cc2)n1	-5%	-81*	u	0%	15%
c1ccc(C(c2ccccc2)N2CCN(c3nc4ccccc4n4cnnc34)CC2)cc1	x	-17	u	x	14µM*
CCc1ccccc1NC(=O)Cn1c(=O)n(Cc2ccccc2)c(=O)c2c(C)c(C(=O)N(C)C)sc21	x	x	26%[46 µM]	x	x
CN(CC(=O)Nc1ccc(Cl)cc1)c1ccc(S(=O)(=O)N2CCCCC2)cc1[N+](=O)[O-]	-14%	5	u	2%	11µM*
COC(=O)c1ccc(C(NC(=O)c2ccccc2)[C@]2(C)C[C@H]2C2CCCCC2)cc1 (stereo partly drawn)	-8%	x	x	-2%	1.3µM*
Clc1ccc(OCc2nc(-c3ccncc3)no2)c(Cl)c1	13µM*	38	u	-2%	10%
OCc1ccccc1	-4%	x	-7%	x	8%
Cc1cc(N2CCCC2)c(C)cc1C=O	-7%	44	-1%	-4%	14µM*
O=C(O)c1cccc(Cn2c(Cl)c(/C=N/NC(=O)c3cccc(O)c3)sc2=O)c1	x	x	x	x	-1%
Cn1cccc1/C=N/N1CCN(c2ccccc2)CC1	x	x	4%[46 µM]	1%	14µM*
SMILES	HPGD block	PNC assembly inh	LMNA splice mod	KinaseGlo FLuc	ALDH1A1 inh
Cc1cccc(NC(=O)CSc2nc3ccc(NC(=O)c4ccccc4)cc3s2)c1	x	x	31%[46 µM]	x	x
Cc1onc(-c2ccccc2Cl)c1C(=O)NC(=S)Nc1ccc(C(C)C)cc1	x	x	-5%[46 µM]	x	20µM*
Cn1cc(C=O)c2ccccc21	x	x	x	-1%	2.8µM*
N#Cc1ccccc1CN1C(=O)S/C(=C/c2cccn2-c2ccc(C(=O)O)cc2)C1=O	28µM*	u	11%	-3%	0.5µM*
NC(=O)c1cc(N)ccc1N1CCCC1	-12%	9	-3%	0%	-3%
Cc1ccc(S(=O)(=O)N2CCC(=O)N(CCOCc3cccc(C(F)(F)F)c3)CC2)cc1	-2%	-81*	u	0%	-6%
N#CCN1CCC(c2cc(-c3ccco3)n[nH]2)CC1	x	x	-5%[46 µM]	-2%	22µM*
Oc1c(C(c2ccccc2)N2CCc3ccccc3C2)sc2ncnn12 (stereo not drawn)	32µM*	11	u	0%	7.1µM*
CCOc1cc2c3c(c1)C(C)CC(C)(C)N3C(=O)C2=O (stereo not drawn)	-10%	15	-2%	-4%	0.4µM*
Cc1ccc2c(c1)C(=O)[C@@]1(O)CCN(c3ccccc3)C1=N2	-4%	x	x	0%	1%
O=C(O)c1ccc(NC(CSCc2ccccc2F)C(=O)O)c([N+](=O)[O-])c1 (stereo not drawn)	-17%	15	-2%	3%	7.9µM*
CCCCCCCC/C=C\CCCCCCCCOC[C@H](COP(=O)([O-])OCC[N+](C)(C)C)OC(C)=O	-9%	x	x	1%	7%
COC(=O)C1=C(C)NC(C)=C([N+](=O)[O-])[C@@H]1c1ccccc1C(F)(F)F	-7%	x	x	1%[39.9 µM]	-7%
CCOC(=O)C1CCN(C(=O)c2ccc(N(C)S(C)(=O)=O)cc2)CC1	-14%	-22	10%	13%	3%
Oc1ccc(Cl)cc1C1=NNC(c2ccc(Cl)cc2)C1 (stereo not drawn)	u	-28	u	-1%	u
Cc1cccc(OCCSc2nc3ccc(NC(=O)COc4ccccc4)cc3s2)c1	x	x	-9%[46 µM]	x	x
CC(C)(C)c1csc(NC(=O)CSc2nc3ccccc3c(=O)[nH]2)n1	u	20	u	-1%	-10%
COc1ccc(Cc2nnc(-c3cccc(C)c3)o2)cc1OC	18µM*	20	u	3%	-7%
Cc1cc(C2=NNC(=Nc3ccccc3)SC2)c(C)n1C	x	x	x	-4%	u
Cc1nc(N2CCN(C(=O)COc3ccccc3)CC2)c2c(C)c(C)sc2n1	u	-22	u	-1%	11µM*
COCCN(C(=O)Cc1cccs1)C(C(=O)NCc1ccc(OC)cc1)c1ccccc1 (stereo not drawn)	-6%	u	-10%	3%	25µM*
Cc1cccc(CNc2ncncc2-c2ccccc2CN(C)C)c1	x	x	-6%	x	9%
O=C1CCCN1CCCNC(=S)Nc1ccc(Nc2ccccc2)cc1	x	x	x	0%	14µM*
CCOC(=O)c1c(C)oc2nc(C)nc(NCCCN3CCN(c4ccccc4OC)CC3)c12	x	x	-14%[46 µM]	x	x
